This note sets out measurements from PubChem BioAssay.

The source made the active and inactive calls. The rule behind the calls is not given here.

A word on the inhibition: it is the drop in the measured response relative to a control, in per cent.

The assay deals with Pantothenate synthetase (Mycobacterium tuberculosis (strain ATCC 25618 / H37Rv)) (UniProt P9WIL5). Briefly: Recombinant Mtb pantothenate synthetase (PanC) inhibitors, coupled enzyme, confirmatory (AID 375).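 Note: 0% = full reaction with vehicle and 100% = no enzyme background.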 To be noted: coupled enzyme assay; at 10 µM, active compounds read high.
Pantothenate synthetase (Mycobacterium tuberculosis (strain ATCC 25618 / H37Rv)), sequence (P9WIL5 whole entry, looked up): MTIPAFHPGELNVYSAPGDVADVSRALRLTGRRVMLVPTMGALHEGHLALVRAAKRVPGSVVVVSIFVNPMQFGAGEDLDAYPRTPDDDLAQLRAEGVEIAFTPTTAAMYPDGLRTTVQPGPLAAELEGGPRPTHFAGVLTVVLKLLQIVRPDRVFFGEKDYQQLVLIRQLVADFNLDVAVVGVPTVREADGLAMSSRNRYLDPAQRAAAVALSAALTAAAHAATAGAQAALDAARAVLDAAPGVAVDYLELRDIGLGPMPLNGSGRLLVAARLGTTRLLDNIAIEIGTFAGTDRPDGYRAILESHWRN
In the case of `Cc1ccc(Cn2c(=O)c3ccccc3n3c(CCC(=O)O)nnc23)cc1`, the inhibition is 0% (inactive).

For the molecule `O=C(NC1CCCCCC1)C1CCCN(S(=O)(=O)c2cccs2)C1` (stereo unspecified), the inhibition is 0% (inactive).

Take `CC1CC(C)CN(CC(=O)Nc2ccc(S(N)(=O)=O)cc2)C1` (stereo unspecified): the inhibition is 0% (inactive).

As to `CCc1nccn1S(=O)(=O)c1ccc2ccc(C)cc2c1`, the inhibition is 3% (inactive).

As to `CC[C@H]1CN2CCc3cc(OC)c(OC)cc3[C@@H]2C[C@@H]1C[C@H]1NCCc2cc(OC)c(OC)cc21`, the inhibition was 0% (inactive).

Take `CCOC(=O)CSC1=C(C#N)C(c2ccc(Cl)cc2)C(C(=O)OC)C(=O)N1` (stereo unspecified): the inhibition was 0% (inactive).

Regarding `COc1ccccc1Nc1nc2ccccc2[nH]1`, the inhibition is 0% (inactive).

In the case of `O=C(C1CCC(CNc2c(N3CCCCC3)c(=O)c2=O)CC1)N1CCc2ccccc2C1` (stereo unspecified), the inhibition was 0% (inactive).

With `COc1ccc(-c2nc3cc(NC(=O)Cc4ccc(OC)c(OC)c4)ccc3o2)cc1`, the inhibition is 0% (inactive).

Regarding `CCCCCn1c(CN2CCN(C(=O)c3ccco3)CC2)nc2c1c(=O)n(C)c(=O)n2C`, the inhibition was 1% (inactive).

For `COc1ccc2nc(NC(=O)C3CCCN(S(=O)(=O)c4cccc5nsnc45)C3)sc2c1` (stereo unspecified), the inhibition is 5% (inactive).

On to `CCN(CC(=O)O)S(=O)(=O)c1cc(Cl)ccc1Cl`, for which the inhibition is 0% (inactive).

Take `COc1ccccc1Cn1c(-c2ccco2)nc2nc3ccccc3nc21`: the inhibition is 0% (inactive).

As for `C[C@H](NC(=O)OC(C)(C)C)C(=O)NCC1CCC(C(=O)O)CC1` (stereo partly specified), the inhibition is 0% (inactive).

Consider `COc1cc(NC(=O)C2CCCN2S(=O)(=O)c2cccc3cccnc23)cc(OC)c1OC` (stereo unspecified), for which the inhibition is 0% (inactive).

In the case of `CCOC(=O)c1ccc(NC(=O)NC(C)C2CCCO2)cc1` (stereo unspecified), the inhibition is 0% (inactive).
